# Experimental data taken from PubChem BioAssay.
# Values without a mark were called inactive. How the calls were made is not given here.
# Test system: Aerobactin synthetase IucA (Klebsiella pneumoniae hvKP1)
# Experiment: IucA enzyme inhibition, primary screen, biochemical, Spectrum library (AID 1346200);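 further: 100% = wells without compound and 0% = wells lacking enzyme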
# Conditions: malachite green pyrophosphate, A620, at 8 µM, hits give low values
row,Structure (SMILES),activity remaining [%]
1,C[C@]12CCC3c4ccc(O)cc4CCC3C1C[C@@H](O)[C@@H]2O (some centres undefined),99.6
2,C[C@H]1COc2c(N3CCN(C)CC3)c(F)cc3c(=O)c(C(=O)O)cn1c23,113
3,CC(C)=CCCC(C)[C@@H]1CC[C@]2(C)C3=C(CC[C@@]12C)C1(C)CC[C@H](O)C(C)(C)C1CC3 (some centres undefined),124
4,O=C1C(O)=C(O)C(=O)C(O)=C1O,125
5,NCC1CCCCC1CC(=O)O (centres undefined),98.9
6,CC1(C)C2CC[C@]3(C)C(C(=O)C=C4[C@@H]5C[C@@](C)(C(=O)O)CC[C@]5(C)CC[C@]43C)[C@@]2(C)CC[C@@H]1O (some centres undefined),126
7,O=c1c(O)c(-c2ccc(O)c(O)c2)oc2cc(O)ccc12,101
8,OC(c1cc(C(F)(F)F)nc2c(C(F)(F)F)cccc12)C1CCCCN1 (centres undefined),120
9,C[C@]12CCC(=O)C=C1C=CC1C2CC[C@@]2(C)C1CC[C@@]21CCC(=O)O1 (some centres undefined),119
10,CC(C)(CO)C(O)C(=O)NCCCO (centres undefined),118
11,NC1=NCCN1CC(=O)O,112
12,CCCCOc1ccc(C(=O)CCN2CCCCC2)cc1,96.6
13,O=C(Oc1ccccc1C(=O)O)c1ccccc1O,115
14,Cc1cc(O)c2c(c1)C(=O)c1cccc(O)c1C2=O,107
15,N[C@@H](C(=O)O)[C@@H](O)[C@H](O)[C@H](O)CO,120
16,COc1ccc2c(c1)O[C@H]1c3ccc(OC)cc3OC[C@@H]21,122
17,O=c1cc(-c2cccc(O)c2)oc2ccc(O)cc12,101
18,CC(=O)Oc1cc(C)c2c(c1C=O)Oc1c(c(C)c(OC(C)=O)c3c1C(OC(C)=O)OC3=O)OC2=O (centres undefined),106
19,CN[C@H]1C[C@@H](N)[C@H](O)[C@@H](O[C@@H]2O[C@H](CO)[C@@H]3OC4(O[C@@H]3[C@@H]2O)O[C@H](C(N)CO)[C@H](O)[C@H](O)[C@H]4O)[C@@H]1O (some centres undefined),122
20,O=C1C=CC(=C(c2ccc(O)cc2)c2ccc(O)cc2)C=C1,105
21,Cc1c(N(C)C)c(=O)n(-c2ccccc2)n1C,123
22,CNS(=O)(=O)Cc1ccc2[nH]cc(CCN(C)C)c2c1,115
23,CC[C@]1(O)CC2CN(CCc3c([nH]c4ccccc34)[C@@](C(=O)OC)(c3cc4c(cc3OC)N(C=O)[C@H]3[C@@](O)(C(=O)OC)[C@H](OC(C)=O)[C@]5(CC)C=CCN6CC[C@]43[C@@H]65)C2)C1 (some centres undefined),82.4
24,COc1c(OC)c2occc2c2oc(=O)ccc12,122
25,CCOc1ccc(Cc2nccc3cc(OCC)c(OCC)cc23)cc1OCC,109
26,C/C(=C\CO)CC[C@H](C)CCC[C@H](C)CCCC(C)C,121
27,CC(=O)OCC(=O)[C@@]1(O)CCC2C3CCC4=CC(=O)CC[C@]4(C)C3C(=O)C[C@@]21C (some centres undefined),120
28,COC(=O)[C@]1(C)CC[C@]2(C)CC[C@]3(C)C4=CCc5c(cc(O)c(O)c5C)[C@]4(C)CC[C@@]3(C)C2C1 (some centres undefined),106
29,CC1(C)C[C@@H](O)[C@]2(C)CC[C@]3(C)C(=CCC4[C@@]5(C)CC[C@H](O)[C@](C)(CO)C5CC[C@]43C)[C@@H]2C1 (some centres undefined),100
